Values joined by “and” are separate entries in the source; they are usually repeats but may differ in a detail not shown here. Equal entries are not always repeated. Screen size: about 420,000 compounds; about 64,000 (15%) were called active. Inconclusive results (about 27%) are left out. Calls follow the shape of the dose curve; as a rule, active = well fitted inhibition curve with a large enough effect; inconclusive = small, poorly fitted or top-dose-only effect; inactive = flat fitted curve, though single readings scatter. A selection follows. Entries that show only a call come without a potency.
test: qHTS for Inhibitors of human tyrosyl-DNA phosphodiesterase 1 (TDP1): qHTS in cells in absence of CPT; conditions: DT40 Tdp1-/- hTDP1 cells, no CPT, ATP luminescence, 48 h; activity change, negative = growth inhibition: at 46.2 µM (top of the series); also: nearly all actives have a fitted effect of over 55% in size
In short: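 DT40 Tdp1-/-;hTDP1 cells, no CPT (DMSO vehicle only), 400 cells/well; compounds pin-transferred; ≥48 hr, 37 °C; CellTiter-Glo 30 min RT dark, luminescence read.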
Potency is read from the fitted curve at half-maximal effect.

Structure (SMILES) | Potency
COC(=O)[C@]1(Cc2ccccc2)N[C@H](CN(C)S(=O)(=O)c2ccc(OC(F)(F)F)cc2)[C@@H]2C(=O)N(C)C(=O)[C@@H]21 | 23.1 µM (active)
Cc1ccc(C(C)C)cc1OCCN1CCCC1 | inactive
C[C@H](NC(=O)[C@@H]1CCCN1C(=O)[C@@H]1CCCN1C(=O)c1ccccc1)c1ccccc1 | inactive
Oc1c(Cl)cc(Cl)c(Cl)c1Cc1c(O)c(Cl)cc(Cl)c1Cl | 4.22 µM (active) and 23.1 µM (active) and 2.59 µM (active)
CC1CCCCC12NC(=O)N(CC(=O)OCC(=O)NCc1ccc(F)cc1)C2=O (configuration not stated) | inactive
Cc1ccc(C(=O)COC(=O)CCN2C(=O)C3C4CC(C(Br)C4Br)C3C2=O)cc1 (configuration not stated) | inactive
O=C(Nc1cccc(F)c1)c1cc(-c2ccco2)nc2ccccc12 | inactive
Cc1cc(C(=O)NC2CCN(Cc3ccccc3)CC2)n[nH]1 | inactive
O=C(O)CSC(NC(=O)c1cccnc1)(C(F)(F)F)C(F)(F)F | inactive
COc1ccc(NC(=O)C2=C(C)NC(=O)NC2c2ccccc2[N+](=O)[O-])cc1 (configuration not stated) | inactive
CCOc1ccccc1C(=O)NCCCn1ccnc1 | inactive
O=C1CCN(C(=S)NCCc2ccccc2)CC1 | inactive
O=C(CCC(=O)OCC(F)(F)C(F)F)NCc1ccccc1 | inactive
O=C(COc1ccc(Cl)cc1)Nc1ccc(-c2nc3cc(Cl)ccc3o2)c(O)c1 | inactive
COCCNC(=O)c1cc(-c2cccc(Cl)c2)on1 | inactive
COc1ccc(CCNc2nc(C)cc(C)n2)cc1OC | inactive
C/C(=N\NC(=O)COc1ccc(C)cc1[N+](=O)[O-])c1ccc2c(c1)OCCO2 | inactive
Cc1cc(C)c(NC(=O)Cn2c(SCC(=O)NCc3ccccc3)nc3ccccc32)c(C)c1 | 18.4 µM (active)
COc1ccc(S(=O)(=O)NCC(=O)NC2CC2)cc1OC | inactive
COc1ccc(CCNC(=O)CN2C(=O)CCSc3ccccc32)c(OC)c1 | inactive
COc1ccc(S(=O)(=O)N2CCCC(C(=O)NCCCn3ccnc3)C2)cc1OC (configuration not stated) | inactive
Cc1ccc(N(C(=O)Cc2cccs2)C2C=CS(=O)(=O)C2)cc1Cl (configuration not stated) | inactive

Structure (SMILES) | Potency
COc1ccccc1OCC(O)CN1CCOCC1 (configuration not stated) | inactive
Cn1c(C(=O)NCCc2ccsc2)cc2c(=O)n(C)c3ccccc3c21 | 16.4 µM (active)
O=C(Cc1ccc([N+](=O)[O-])cc1)Nc1ccc(C(=O)N2CCOCC2)cc1 | inactive
OCCN1CCOCCOCCN(CCO)CCN(CCO)CC1 | inactive
Cc1cc(C(=O)CCC(=O)NNC(=O)c2ccccc2O)c(C)s1 | inactive
O=C(NCCc1ccccn1)c1cc(-c2ccc(Cl)cc2)nc2ccccc12 | 18.4 µM (active)
Cc1ccc(CSc2oc(-c3cccs3)nc2S(=O)(=O)c2ccc(C)cc2)cc1 | 5.17 µM (active)
Cc1ccccc1NC(=O)Cc1nc(COC(=O)CNC(=O)c2ccc(Cl)cc2Cl)cs1 | inactive
CCCc1cc(=O)oc2c(C)c(OCC(=O)N3CCC(C(=O)O)CC3)ccc12 | inactive
COc1cc2c(cc1OC)CN(C(=O)c1cc(S(=O)(=O)N3CCCCC3)ccc1Cl)CC2 | 11.6 µM (active)
CCOc1ccc(S(=O)(=O)N/N=C(\C)c2ccc(Cl)c(Cl)c2Cl)cc1 | inactive
CC1CCCCC12NC(=O)N(CC(=O)Nc1ccc(S(=O)(=O)Nc3ncccn3)cc1)C2=O (configuration not stated) | inactive
COCCn1c(N)c(N(Cc2ccccc2)C(=O)C2CCCCC2)c(=O)[nH]c1=O | inactive
Cc1ccc2c(c1)-c1c(cnn1CC(=O)Nc1ccccc1C#N)CO2 | inactive
CCOc1ccc(NC(=O)c2c(NC(=O)Cc3ccccc3)sc3c2CCCCC3)cc1 | 20.6 µM (active)
CCOC(=O)c1cc2occc2n1CC(=O)NC1CCC(C)CC1 (configuration not stated) | inactive
NS(=O)(=O)c1cc(C(=O)OCC(=O)NNC(=O)c2ccccc2)ccc1Cl | inactive
Cc1cc(Oc2ccccc2)nc(N2CCOCC2)n1 | inactive
CN(C(=O)CSc1nnc(N)s1)c1c(N)n(Cc2ccccc2)c(=O)[nH]c1=O | inactive
CCC(C)NC(=O)C1CCC(=O)N1Cc1ccc(C)cc1 (configuration not stated) | inactive
COc1ccc(NS(=O)(=O)c2ccc(N3CCOCC3)c(NC(=O)/C=C/C(=O)O)c2)cc1 | inactive
Cc1nc(C(F)(F)F)ccc1C(=O)N1CCC1(C)C(=O)NS(=O)(=O)c1ccc(F)cc1F (configuration not stated) | inactive

Structure (SMILES) | Potency
Cc1cc2nc3c(=O)n(Cc4ccccc4)c(=O)[nH]c3nc2cc1N | inactive
N#Cc1ccc(S(=O)(=O)NCC(=O)OCC(=O)NCCc2ccccc2)cc1 | inactive
CC1=NN(C(N)=S)C(=O)C1N=Nc1cc(Cl)ccc1Cl (configuration not stated) | 3.66 µM (active)
O=C(NC(=S)Nc1ccccc1N1CCCCC1)c1ccc(F)cc1 | inactive
O=C(/C=C/c1ccc([N+](=O)[O-])o1)NNC(=O)c1ccc(F)cc1 | 1.84 µM (active)
O=C(Oc1ccc(-c2nc(-c3ccccn3)no2)cc1)c1ccccc1 | 9.2 µM (active)
CCOC(=O)C1CCCN(C(=O)C2CCN(c3nnc(-n4cccc4)s3)CC2)C1 (configuration not stated) | inactive
Cc1cccc(-n2ncc(C(=O)N3CCC(C)CC3)c2C2CCN(C(=O)OC(C)(C)C)CC2)c1 | inactive
CCn1ccnc1CNC(=O)CC1C(=O)NCCN1Cc1ccc(F)cc1Cl (configuration not stated) | inactive
COc1cccc(NC(=O)N2CCN(C(=O)c3nsc4ccccc34)CC2)c1 | inactive
O=C(c1cccnc1)N(Cc1ccccc1)C(=O)c1cccnc1 | inactive
Cc1ccc(N2C(=O)SC(N(CC(=O)O)c3ccc(C)cc3)C2=O)cc1 (configuration not stated) | inactive
Cc1ccc2c(NC(=O)C3CC3)cccc2n1 | inactive
CN(CCC#N)c1ccc(C=O)cc1 | inactive
CC(OC(=O)c1cccc(S(=O)(=O)N2CCOCC2)c1)C(=O)NCC1CCCCC1 (configuration not stated) | inactive
CC(=O)NNc1cc(=O)c2c(=O)n(C)c(=O)n(C)c2[nH]1 | inactive
O=C(O)c1ccccc1NC(=O)c1ccccc1-c1ccccc1C(=O)O | inactive
Cc1ccc(S(=O)(=O)N2CCC(=O)N([C@H](COCc3ccccc3)Cc3ccccc3)CC2)cc1 | 18.4 µM (active)
CCOC(=O)c1oc2c(CN3CCN(C)CC3)c(O)ccc2c(=O)c1-c1ccc(Br)cc1 | inactive
CCOC(=O)c1cc2ccccc2n1CC(=O)c1ccccc1 | inactive
Cc1ccc(CCNC(=O)c2ccc(CS(=O)(=O)Cc3cccc(C)c3)o2)cc1 | 18.4 µM (active)
COc1cc(Cl)c(C)cc1NC(=O)[C@@H]1CCCN1C(=O)c1cccs1 | inactive

Structure (SMILES) | Potency
O=C(Nc1ccccc1F)C1C2C=CC3(O2)C1C(=O)N(c1cccnc1)C3C(=O)NC1CCCCC1 (configuration not stated) | inactive
CN(C)/C=C/c1c(C#N)c(=O)ncn1Cc1ccccc1 | inactive
COc1ccc(Cc2cc(-c3ccc(F)cc3)n[nH]c2=O)cc1 | 13 µM (active)
Cn1c(=O)oc2cc(S(=O)(=O)NCCC(=O)NCc3ccccc3Cl)ccc21 | inactive
CCOc1ccc(NC(=O)CCC(=O)NNC(=O)NC2CCCCC2)cc1 | inactive
CCc1ccnc(NC(=O)Nc2ccc(OCc3ccccc3)cc2)c1 | inactive
CC(C)OCCCNC(=S)N1CCC(C(=O)c2ccc3c(c2)OCCO3)CC1 | 14.6 µM (active)
C1CC1Cc1noc(CN2CCN(CC3CC3)CC2)n1 | inactive
COC(=O)N(C)C[C@@H]1OCc2cnnn2CCCC(=O)N([C@@H](C)CO)C[C@@H]1C | inactive
O=C1Cc2cc(S(=O)(=O)Nc3ccc(OC(F)(F)F)cc3)cc3c2N1CCC3 | 18.4 µM (active)
O=C(O)CCCCCCCCc1cn(CN2C(=O)c3ccccc3C2=O)nn1 | inactive
Cc1cnc(NC(=O)c2ccc(Cl)nc2)s1 | inactive
CC(C)(C)NC(=O)Cn1cnc2cc([N+](=O)[O-])ccc2c1=O | inactive
COc1ccc(CCNC(=O)CN2C(=O)COc3ccc(S(=O)(=O)N4CCCC4)cc32)cc1OC | inactive
CCOC(=O)N1CCN(S(=O)(=O)c2ccc3c(c2)C(C)C(=O)N3)CC1 (configuration not stated) | inactive
Cc1ccc(C2(C)NC(=O)N(CC(=O)Nc3ccccc3C(=O)N3CCCCC3)C2=O)cc1 (configuration not stated) | inactive
Cc1nc(-c2ccccc2)sc1-c1nnc(C2CC2)o1 | inactive
CN(CC(=O)O)S(=O)(=O)c1ccc2oc3ccccc3c2c1 | inactive
O=C1CCC(Cc2ccccc2)N1 (configuration not stated) | inactive
Cc1nnc(SCC(=O)NCc2ccccc2Cl)c2nn(-c3ccccc3)c(C)c12 | 23.1 µM (active)
Cc1cc(C)cc(NC(=O)Cn2c(=O)c3ccccc3n3nncc23)c1 | inactive
O=C1CC(Cc2ccccc2)C(=O)N1c1ccc(Cl)cn1 (configuration not stated) | inactive

Structure (SMILES) | Potency
COc1ccc(S(=O)(=O)N(C)CC(=O)N2CCCC2)cc1Cl | inactive
CCSc1nc(O)c(C(c2cccc(OC)c2)c2c(O)nc(SCC)[nH]c2=O)c(=O)[nH]1 | inactive
O=C(CN(CC1CCCO1)C(=O)CNS(=O)(=O)c1ccccc1)NCc1ccccc1 (configuration not stated) | inactive
CC1(C)C2CC[C@]3(C)C(CC=C4[C@@H]5C[C@@](C)(CO)CC[C@]5(C(=O)O)CC[C@]43C)[C@@]2(C)CC[C@@H]1O (some centres not stated) | inactive
O=C(NCCS(=O)(=O)NCc1ccc(Cl)cc1)c1ccccc1 | inactive
CCOC(=O)C1CCN(c2csc3ccc(C)cc3c2=O)CC1 | inactive
Cc1cc2c(cc1S(=O)(=O)NCc1ccc(Cl)cc1)OCC(=O)N2 | inactive
O=C(CSCc1ccccc1)Nc1ccccc1 | inactive
Cc1ccc(OCc2cc(C(=O)N(C)CCc3ccccc3)no2)cc1C | inactive
Cc1onc(C(=O)Nc2ccc3c(c2)OCO3)c1[N+](=O)[O-] | inactive
CC(=O)Nc1ccc(S(=O)(=O)N(C)CC(=O)NCCC2=CCCCC2)cc1 | inactive
O=C(O)C1CCN(S(=O)(=O)N2CCOCC2)CC1 | inactive
S=C(Nc1ccc(Br)cc1Cl)N1CCC2(CC1)OCCO2 | inactive
CN(C)C(=S)Nc1ccc(Br)cc1Cl | inactive
Cn1c(=O)c2c(-c3ccccc3Br)n(Cc3ccccc3)cc2n(C)c1=O | 18.4 µM (active)
Cc1cc(NS(=O)(=O)c2ccc(NC(=O)c3cccnc3)cc2)nc(C)n1 | inactive
COc1ccc(CCNC(=O)c2cnc3sc(N4CCCCCC4)nn3c2=O)cc1OC | 8.2 µM (active)
Cc1nn(CC(=O)N2CCCCC2)c(=O)c2nn(-c3ccccc3)c(C)c12 | inactive
CC1CCc2sc(C(=O)NCC(c3ccco3)N3CCCCC3)cc2C1 (configuration not stated) | 10.3 µM (active)

— PubChem BioAssay AID686978 (National Center for Advancing Translational Sciences (NCATS), 2013)
